Results filed as inconclusive are left out. Values without a mark were called inactive. Calls follow the shape of the full dose curve.
assay: S16 Schwann cell PMP22 intronic element beta-lactamase assay (AID 624044); conditions: S16 rat Schwann cells, PMP22 element beta-lactamase FRET, 24 h; ratio activity, negative = inhibition: at 38.3 µM (top of the series) unless noted; also: nearly all actives have a fitted effect of over 15% in size
Description: Description: Charcot-Marie-Tooth-Association [CMTA] National Center for Advancing Translational Sciences [NCATS] Charcot-Marie-Tooth (CMT) disease was first characterized by Jean-Martin Charcot and Pierre Marie in France and, independently, by Howard Henry Tooth in England in 1886. CMT is one of the most common inherited neurological diseases, affecting approximately 1 in 2,500 Americans. […] The most prevalent type of CMT is known as CMT1A and caused by a duplication of the PMP22 gene which leads to over-expression of this protein. PMP22 is a glycosylated intrinsic membrane protein accounting for 2-5% of the myelin protein content, and its over-expression results in demyelination and subsequently axonal loss. A pair of cellular transcription-based assays was developed in the S16 rat Schwann cell lines (Hai, M., et al., 2002) stably transfected with orthogonal reporters - firefly luciferase (Fluc) and beta-lactamase (beta-Lac) - whose expression is driven by an intronic regulatory element of the PMP22 gene (Jones, E.A., et al., 2011) to recapitulate endogenous expression of PMP22. The current assay employs Blac as a reporter of PMP22 expression. A comprehensive library of approved drugs, the NCGC Pharmaceutical Collection (Huang, R., et al., 2011), was screened in the cross-validating platform of the orthogonal reporter assays to identify drug modulators inhibitory towards PMP22 expression. A set of counter-screens was devised to address non-specific activity of the library. An ATP-dependent CellTiter-Glo assay (developed by Promega Corp) was utilized to control cell viability. In addition, biochemical Fluc enzyme assay was performed to assess direct inhibition of the Fluc enzymatic activity. References Hai, M., Muja, N., DeVries, G.H., Quarles, R.H. and Patel, P.I. Comparative analysis of Schwann cell lines as model systems for myelin gene transcription studies. J Neurosci Res, 2002. 69(4): pp 497-508 Huang, R., Southall, N., Wang, Y., Yasgar A., Shinn P., Jadhav, A. , Nguyen, D.-T. and Austin, C.P., The NCGC pharmaceutical collection: a comprehensive resource of clinically approved drugs enabling repurposing and chemical genomics. Sci Transl Med, 2011. 3(80): p. 80ps16.
S16 Schwann cell PMP22 intronic element beta-lactamase assay The beta-Lac-expressing S16 cells were seeded in black clear-bottom 1536 well plates at between 500-750 cells/6uL in DMEM medium containing 10% FBS, w/o phenol red. After overnight incubation at 37 degree Celsius/5% C02, 23 nL of compounds or DMSO were delivered to each well using a pin tool, followed by 24h-incubation at 37 degree Celsius/5% C02. Then one microl of LiveBLAzer FRET B/G detection mix (Invitrogen) was added to each well. An EnVision plate reader (PerkinElmer) was used to detect the dual beta-Lac output composed of fluorescence at 460nm for beta-Lac expression and FRET at 535nm for cell viability. The % signal at 535 nm was scaled to a full range of DMSO and zero and then normalized using the maximum response observed in the screen as 100% activity. The % signal at 460nm was normalized to the average readings of potassium clavulanate (a positive control) - treated cells relative to DMSO-treated cells (0% Activity). The concentration-effect curves were then classified based on curve quality (r2), response magnitude and degree of measured activity.

SMILES | ratio activity, negative = inhibition
CCc1ncnc2cc(OC)c(OC)cc12 | -3.22%
O=P(O)(O)OC[C@H]1O[C@](O)(COP(=O)(O)O)[C@@H](O)[C@@H]1O | 3.08%
O=c1n(CC2CO2)c(=O)n(CC2CO2)c(=O)n1CC1CO1 (stereo not given) | -25.3%
O.O.O.O.O.O.O.O=S(=O)([O-])[O-].[Co+2] | -3.44%
CC(=O)N=c1sc(S(N)(=O)=O)nn1C | -0.416% [at 17.1 µM]
CCN(CC)C(=O)c1cccnc1 | 2.08%
CCCCCc1ccc(C)cc1O | 4.39%
O=C(O)[C@H]1C(=CCO)O[C@H]2CC(=O)N12 | -34.7%
NCCN | -0.354%
CCC(C)[C@@H](N)C(=O)O (stereo not given in full) | 8.55%
CC(/C=C/C=C(\C)C(=O)O[C@@H]1O[C@H](CO[C@@H]2O[C@H](CO)[C@@H](O)[C@H](O)[C@H]2O)[C@@H](O)[C@H](O)[C@H]1O)=C\C=C\C=C(C)\C=C\C=C(/C)C(=O)O[C@@H]1O[C@H](CO[C@@H]2O[C@H](CO)[C@@H](O)[C@H](O)[C@H]2O)[C@@H](O)[C@H](O)[C@H]1O | 3.54%
CCCCCCCCCCCCCCCCCC(=O)OCC(C)O (stereo not given) | -0.254%
CCOC(=O)C1=C(COCCN)NC(C)=C(C(=O)OC)C1c1ccccc1Cl (stereo not given) | -3.48%
O=C(OCc1ccccc1)c1ccc(O)cc1 | -2.42%
C[C@H](CCC(=O)O)[C@H]1CC[C@H]2[C@@H]3CC[C@@H]4C[C@H](O)CC[C@]4(C)[C@H]3C[C@H](O)[C@]12C | 1.95%
CCCCCCCCCCCCCCCCCC(=O)OC[C@@H](O)[C@H]1OC[C@H](O)[C@H]1O | 1.3%
COc1ccc(/C=N/NC(=O)c2ccncc2)c(C(=O)O)c1OC | 4.12%
C=CC[C@@H]1/C=C(\C)C[C@H](C)C[C@H](OC)[C@H]2O[C@@](O)(C(=O)C(=O)N3CCCC[C@H]3C(=O)O[C@H](/C(C)=C/[C@@H]3CC[C@@H](O)[C@H](OC)C3)[C@H](C)[C@@H](O)CC1=O)[C@H](C)C[C@@H]2OC | -24.4%
NC(N)=O | 0.531%
FC(F)(F)C(F)(F)C(F)(F)C(F)(F)C(F)(F)C(F)(F)F | 0.234%

SMILES | ratio activity, negative = inhibition
COc1ccc(C(=O)CCC(=O)O)c2ccccc12 | -1.03%
NCC[C@H](O)C(=O)N[C@@H]1C[C@H](N)[C@@H](O[C@H]2O[C@H](CN)[C@@H](O)[C@H](O)[C@H]2O)[C@H](O)[C@H]1O[C@H]1O[C@H](CO)[C@@H](O)[C@H](N)[C@H]1O | -4.63%
C=CCOc1ccc(CC(=O)O)cc1Cl | -6.65%
CNC(=O)OCc1cccc(COC(=O)NC)n1 | -18.3%
CCSc1ccc2c(c1)N(CCCN1CCN(C)CC1)c1ccccc1S2 | 0.419% [at 17.1 µM]
CC1=C(/C=C/C(C)=C/C=C/C(C)=C/C(=O)Oc2c(C)c(C)c3c(c2C)CC[C@@](C)(CCC[C@H](C)CCC[C@H](C)CCCC(C)C)O3)C(C)(C)CCC1 | -26.4%
CC/C=C\C/C=C\C/C=C\CCCCCCCC(=O)O | 3.48%
COc1cc2c(cc1OC)[C@@H](Cc1cc(OC)c(OC)c(OC)c1)[N+](C)(CCCOC(=O)CC/C=C/CCC(=O)OCCC[N+]1(C)CCc3cc(OC)c(OC)cc3[C@H]1Cc1cc(OC)c(OC)c(OC)c1)CC2 (stereo not given in full) | -5.32%
OC[C@H]1O[C@@](CO)(O[C@H]2O[C@H](CO)[C@@H](O)[C@H](O)[C@H]2O)[C@@H](O)[C@@H]1O | 0%
CC1CC(OC(=O)C(O)c2ccccc2)CC(C)(C)C1 (stereo not given) | -3.78%
CN1CCc2c(c3ccccc3n2Cc2ccccc2)C1 | -4.6% [at 17.1 µM]
O=C(O)c1cc(N=Nc2ccc(O)c(C(=O)O)c2)ccc1O | -0.669%
CCCCO | 1.65%
CCOC(=O)Cc1ccc(-c2ccccc2)cc1 | 4.96%
CN(C)c1ccc(C(=C2C=CC(=[N+](C)C)C=C2)c2c(O)c(S(=O)(=O)[O-])cc3cc(S(=O)(=O)O)ccc23)cc1 | 1.14%
FC(F)(F)COCC(F)(F)F | -0.887%
CN1C(=O)C[C@@H](C(=O)N[C@@H](Cc2cnc[nH]2)C(=O)N2CCC[C@H]2C(N)=O)NC1=O | -0.824%
CC(CNC(=O)c1cccnc1)NC(=O)c1cccnc1 (stereo not given) | 0%
ClC(Cl)Cl | 4.84%
CC(C)O | -7.58%

Reference: PubChem BioAssay (NCATS)
